# From PubChem BioAssay (Tox21)
# Values joined by “and” are separate entries in the source; they are usually repeats but may differ in a detail not shown here. Identical values can stand only once. The source holds several records for some structures; these can differ, active in one and inactive in another. Active and inactive are the calls of the source. Entries that show only a call come without a potency. Unless noted, calls follow the shape of the dose curve; as a rule, active = well fitted curve in the direction sought with a large enough effect in the repeat runs; inconclusive = weak or mixed curves; inactive = no such curve, though single readings can be large; an effect the other way counts as inactive or inconclusive.
# Legend:
# [1] = qHTS assay to test for compound auto fluorescence at 535 nm (green) in HEK293 cells (AID 720680)
# [2] = qHTS assay to test for compound auto fluorescence at 460 nm (blue) in HEK293 cell free culture (AID 720681)
# How it was run: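 Compounds were added to cell-free DMEM with 10% FBS and fluorescence read directly. The blue channel used 405 nm excitation and 460 nm emission, with triamterene as the reference fluorophore.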
# [3] = qHTS assay to test for compound auto fluorescence at 535 nm (green) in HEK293 cell free culture (AID 720682)
# How it was run: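 Green-channel intensity (Ex/Em 485/535 nm) was recorded from compound-treated wells containing only DMEM with 10% FBS. Fluorescein provided the equivalency standard.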
# [4] = qHTS assay to test for compound auto fluorescence at 590 nm (red) in HEK293 cell free culture (AID 720683)
# How it was run: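 Cell-free wells of DMEM with 10% FBS received compound, and intrinsic fluorescence was read at excitation/emission 540/590 nm. Values expressed as equivalence to Rose Bengal sodium.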
# [5] = qHTS assay to test for compound auto fluorescence at 590 nm (red) in HepG2 cell free culture (AID 720684)
# How it was run: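 Compound was pinned into wells holding MEM with 10% FBS and no cells, and red fluorescence was read at Ex/Em 540/590 nm. Signal is expressed as auto fluorescence equivalency relative to Rose Bengal sodium.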
# [6] = qHTS assay to test for compound auto fluorescence at 460 nm (blue) in HepG2 cell free culture (AID 720685)
# How it was run: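 Compound (23 nL) or DMSO pinned into cell-free MEM with 10% FBS; blue fluorescence read at 405/460 nm excitation/emission, expressed as auto-fluorescence equivalency to triamterene.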
# [7] = qHTS assay to test for compound auto fluorescence at 535 nm (green) in HepG2 cell free culture (AID 720686)
# [8] = qHTS assay to test for compound auto fluorescence at 460 nm (blue) in HepG2 cells (AID 720687)
# How it was run: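 HepG2 cells in MEM with 10% FBS, attached overnight at 37 C, were exposed to compound or DMSO for 1 hr at 37 C, 5% CO2. Blue fluorescence was read at 405/460 nm, with triamterene as reference fluorophore.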
# [9] = target: Glucocorticoid receptor (Homo sapiens) (UniProt P04150); test: qHTS assay to identify small molecule agonists of the glucocorticoid receptor (GR) signaling pathway (AID 720691; active = well fitted activation curve with a large enough effect in the signal ratio in the repeat runs, not every such curve was filed as active; inconclusive = weak or mixed curves, or effect the other way; inactive = no such curve, though single readings can be large or run the other way; the % refers to the signal ratio; also: potency is read from the fitted curve at half-maximal effect)
# Glucocorticoid receptor (Homo sapiens), sequence (P04150 whole entry, looked up): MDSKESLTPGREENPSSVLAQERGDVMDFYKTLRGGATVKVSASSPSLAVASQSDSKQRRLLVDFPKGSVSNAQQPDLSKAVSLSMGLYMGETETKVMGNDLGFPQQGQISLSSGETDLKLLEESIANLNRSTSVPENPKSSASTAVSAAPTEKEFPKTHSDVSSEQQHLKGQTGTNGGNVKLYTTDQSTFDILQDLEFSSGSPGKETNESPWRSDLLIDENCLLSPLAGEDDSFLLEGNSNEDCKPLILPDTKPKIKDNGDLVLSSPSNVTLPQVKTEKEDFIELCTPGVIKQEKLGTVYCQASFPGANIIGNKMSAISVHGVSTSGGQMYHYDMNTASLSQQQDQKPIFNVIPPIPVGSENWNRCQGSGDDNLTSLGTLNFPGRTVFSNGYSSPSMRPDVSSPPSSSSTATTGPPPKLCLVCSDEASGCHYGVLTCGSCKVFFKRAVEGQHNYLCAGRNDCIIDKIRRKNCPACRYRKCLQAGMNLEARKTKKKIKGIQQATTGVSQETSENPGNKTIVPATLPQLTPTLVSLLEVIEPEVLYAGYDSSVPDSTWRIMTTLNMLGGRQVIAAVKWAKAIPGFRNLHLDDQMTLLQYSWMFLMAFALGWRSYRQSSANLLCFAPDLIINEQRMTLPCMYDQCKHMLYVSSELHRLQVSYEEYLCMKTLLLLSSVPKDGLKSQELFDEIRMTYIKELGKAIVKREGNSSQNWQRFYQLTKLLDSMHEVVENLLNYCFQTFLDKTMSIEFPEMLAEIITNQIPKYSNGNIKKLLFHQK
# How it was run: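 Beta-lactamase reporter activity, read as fluorescence intensity, was measured in GR-bla HeLa cells exposed to compounds for 18 h at 37 C and then loaded with LiveBLAzer B/G FRET substrate for 2 h at room temperature.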
# [10] = target: Glucocorticoid receptor (Homo sapiens) (UniProt P04150); test: qHTS assay to identify small molecule antagonists of the glucocorticoid receptor (GR) signaling pathway (AID 720692; active = well fitted inhibition curve with a large enough effect in the signal ratio in the repeat runs, not every such curve was filed as active; inconclusive = weak or mixed curves, or effect the other way; inactive = no such curve, though single readings can be large or run the other way; the % refers to the signal ratio; also: potency is read from the fitted curve at half-maximal effect)
# How it was run: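 Fluorescence from cleaved LiveBLAzer B/G FRET substrate reports GRE-driven beta-lactamase in HeLa cells; compounds are tested against 5 nM dexamethasone (final) over 18 h at 37 C, substrate incubation 2 h at room temperature.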
# [11] = qHTS assay to identify small molecule antagonists of the glucocorticoid receptor (GR) signaling pathway - cell viability counter screen (AID 720693); also: nearly all actives have a fitted effect of over 55% in size; also: potency is read from the fitted curve at half-maximal effect
# [12] = qHTS assay for identifying genotoxic compounds that show differential cytotoxicity against isogenic chicken DT40 cell lines with known DNA damage response pathways - wild type cell line (AID 743012); also: nearly all actives have a fitted effect of over 60% in size; also: potency is read from the fitted curve at half-maximal effect
# How it was run: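 Quantitative HTS on parental DT40 cells: 40 h compound treatment at 37 C/5% CO2, with viability then determined by CellTiter-Glo luminescence. Values serve as the DNA repair-proficient reference for differential cytotoxicity.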
# [13] = qHTS assay for identifying genotoxic compounds that show differential cytotoxicity against isogenic chicken DT40 cell lines with known DNA damage response pathways - Rev3 mutant cell line (AID 743014); also: nearly all actives have a fitted effect of over 55% in size; also: potency is read from the fitted curve at half-maximal effect
# [14] = qHTS assay for identifying genotoxic compounds that show differential cytotoxicity against isogenic chicken DT40 cell lines with known DNA damage response pathways - Rad54/Ku70 mutant cell line (AID 743015); also: nearly all actives have a fitted effect of over 60% in size; also: potency is read from the fitted curve at half-maximal effect
# [15] = qHTS assay to identify small molecule antagonists of the androgen receptor (AR) signaling pathway - cell viability counter screen (AID 743033; also: nearly all actives have a fitted effect of over 45% in size; also: potency is read from the fitted curve at half-maximal effect)
# [16] = qHTS assay to identify small molecule antagonists of the androgen receptor (AR) signaling pathway using the MDA cell line - cell viability counter screen (AID 743041; also: nearly all actives have a fitted effect of over 45% in size)
# How it was run: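 MDA-kb2 AR-luc cells (MMTV-luciferase, AR/GR responsive) treated with compounds plus R1881 agonist for 16 h at 37C. CellTiter-Fluor added at 15.5 h; fluorescence read after 30 min in the same wells.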
# [17] = target: Androgen receptor (Homo sapiens) (UniProt P10275); test: qHTS assay to identify small molecule antagonists of the androgen receptor (AR) signaling pathway (AID 743035; active = well fitted inhibition curve with a large enough effect in the signal ratio in the repeat runs, not every such curve was filed as active; inconclusive = weak or mixed curves, or effect the other way; inactive = no such curve, though single readings can be large or run the other way; the % refers to the signal ratio)
# Androgen receptor (Homo sapiens), sequence (P10275 whole entry, looked up): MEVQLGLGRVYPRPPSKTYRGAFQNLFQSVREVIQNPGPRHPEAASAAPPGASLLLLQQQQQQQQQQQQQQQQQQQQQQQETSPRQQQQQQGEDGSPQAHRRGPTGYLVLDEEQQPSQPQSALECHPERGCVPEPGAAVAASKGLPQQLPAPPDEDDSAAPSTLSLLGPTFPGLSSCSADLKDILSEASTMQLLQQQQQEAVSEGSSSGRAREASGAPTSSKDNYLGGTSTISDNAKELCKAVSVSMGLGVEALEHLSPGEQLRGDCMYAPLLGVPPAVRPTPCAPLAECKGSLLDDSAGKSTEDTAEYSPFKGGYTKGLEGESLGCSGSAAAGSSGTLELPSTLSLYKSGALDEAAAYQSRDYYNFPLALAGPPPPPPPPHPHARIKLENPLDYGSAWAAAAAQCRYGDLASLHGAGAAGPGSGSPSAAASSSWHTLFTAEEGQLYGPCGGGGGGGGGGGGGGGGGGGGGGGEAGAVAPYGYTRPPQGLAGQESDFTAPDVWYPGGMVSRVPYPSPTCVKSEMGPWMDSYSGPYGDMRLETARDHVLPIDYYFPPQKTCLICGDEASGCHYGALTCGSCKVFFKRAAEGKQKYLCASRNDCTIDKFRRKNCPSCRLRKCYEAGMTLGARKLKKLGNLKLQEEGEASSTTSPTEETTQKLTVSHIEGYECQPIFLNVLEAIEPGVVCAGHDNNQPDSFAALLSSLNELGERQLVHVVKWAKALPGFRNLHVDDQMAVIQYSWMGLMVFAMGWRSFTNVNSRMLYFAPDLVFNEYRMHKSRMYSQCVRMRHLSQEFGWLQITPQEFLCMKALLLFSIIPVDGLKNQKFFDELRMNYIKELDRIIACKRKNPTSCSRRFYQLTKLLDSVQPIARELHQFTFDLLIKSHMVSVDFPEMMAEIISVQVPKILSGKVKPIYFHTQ
# How it was run: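 Cell line: GeneBLAzer AR-UAS-bla GripTite (HEK293). Stimulus: R1881 added after compound. Exposure: 16 h, 37C, 5% CO2. Readout: LiveBLAzer B/G FRET fluorescence after 2 h at room temperature.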
# [18] = target: Androgen receptor (Homo sapiens) (UniProt P10275); test: qHTS assay to identify small molecule agonists of the androgen receptor (AR) signaling pathway (AID 743036; active = well fitted activation curve with a large enough effect in the signal ratio in the repeat runs, with a control signal flat, not every such curve was filed as active; inconclusive = weak or mixed curves, or effect the other way; inactive = no such curve, though single readings can be large or run the other way; the % refers to the signal ratio)
# How it was run: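 Cell-based FRET reporter assay: HEK293 line with a UAS-beta-lactamase construct, compounds added in DMSO, 16 h exposure at 37C, then 2 h substrate step at room temperature and fluorescence intensity read.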
# [19] = target: Androgen receptor (Homo sapiens) (UniProt P10275); test: qHTS assay to identify small molecule agonists of the androgen receptor (AR) signaling pathway using the MDA cell line (AID 743040; also: nearly all actives have a fitted effect of over 20% in size)
# How it was run: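 MDA-kb2 breast carcinoma cells carrying MMTV-luciferase (responsive to AR and GR), plated 5 h then treated 16 h with compounds at 37C, 0% CO2. Read-out was ONE-Glo luminescence after 30 min at room temperature.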
# [20] = target: Androgen receptor (Homo sapiens) (UniProt P10275); test: qHTS assay to identify small molecule antagonists of the androgen receptor (AR) signaling pathway using the MDA cell line (AID 743042; also: nearly all actives have a fitted effect of over 55% in size; also: potency is read from the fitted curve at half-maximal effect)
# How it was run: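 MDA-kb2 breast carcinoma cells carrying MMTV-luciferase (AR/GR responsive) were co-treated with compounds and the agonist R1881 for 16 h at 37C. Inhibition read as ONE-Glo luminescence; CellTiter-Fluor fluorescence measured in parallel for cytotoxicity.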
Structure (SMILES),Potency [1],outcome [2],Potency [3],Potency [4],Potency [5],outcome [6],Potency [7],outcome [8],Potency [9],Potency [10],Potency [11],Potency [12],Potency [13],Potency [14],Potency [15],Potency [16],Potency [17],outcome [18],Potency [19],Potency [20]
CN1C(C(=O)Nc2ccccn2)=C(O)c2ccccc2S1(=O)=O,inactive,inactive,inactive,inactive,inactive,inactive,inactive,inactive,inactive,inactive,inactive,inactive,inactive,inactive,inactive,inactive,,,,
COc1ccc(OC)c(C(O)CNC(=O)CN)c1 (centres undefined),inactive,inactive,inactive,inactive,inactive,inactive,inactive,inactive,inactive,inactive,inactive,inactive,,inactive,inactive,inactive,,,,
CCCC(=O)O,inactive,inactive,inactive,inactive,inactive,inactive,inactive,inactive,inactive,inactive,inactive,inactive,inactive,inactive,inactive,inactive,,,,
OC[C@H]1O[C@@H]2O[C@H]3[C@H](O)[C@@H](O)[C@@H](O[C@H]4[C@H](O)[C@@H](O)[C@@H](O[C@H]5[C@H](O)[C@@H](O)[C@@H](O[C@H]6[C@H](O)[C@@H](O)[C@@H](O[C@H]7[C@H](O)[C@@H](O)[C@@H](O[C@H]8[C@H](O)[C@@H](O)[C@@H](O[C@H]1[C@H](O)[C@H]2O)O[C@@H]8CO)O[C@@H]7CO)O[C@@H]6CO)O[C@@H]5CO)O[C@@H]4CO)O[C@@H]3CO,inactive,inactive,inactive,inactive,inactive,inactive,inactive,inactive,inactive,inactive,inactive,inactive,inactive,inactive,inactive,inactive,,,,
Brc1cc(Oc2cc(Br)c(Br)c(Br)c2Br)c(Br)c(Br)c1Br,inactive,inactive,inactive,inactive,inactive,inactive,inactive,inactive,inactive,inactive,inactive,inactive,inactive,inactive,inactive,inactive,,,,
Nc1ccc(Cl)cc1Cl,inactive,inactive,inactive,inactive,inactive,inactive,inactive,inactive,inactive,inactive,inactive,inactive,inactive,inactive,inactive,inactive,,,,
OC(CCl)CCl,inactive,inactive,inactive,inactive,inactive,inactive,inactive,inactive,inactive,inactive,inactive,inactive,inactive,inactive,inactive,inactive,,,,
COC(=O)Nc1nc2ccc(S(=O)c3ccccc3)cc2[nH]1 (centres undefined),inactive,inactive,inactive,inactive,inactive,inactive,inactive,inactive,inactive,inactive,inactive,9.44 µM (active) and 6.85 µM (active),11.9 µM (active) and 6.11 µM (active),13.3 µM (active) and 8.63 µM (active),inactive,inactive,,,,
O=C(/C=C/c1ccccc1)OCc1ccccc1,inactive,inactive,inactive,inactive,inactive,inactive,inactive,inactive,inactive,inactive,inactive,inactive and 54.5 µM (active),inactive and 38.6 µM (active),inactive and 43.3 µM (active),inactive,inactive,,,,
COc1ccc(C(=O)CC(=O)c2ccc(C(C)(C)C)cc2)cc1,inactive,inactive,inactive,inactive,inactive,inactive,inactive,inactive,inactive,inactive,inactive,inactive,inactive,inactive,inactive,inactive,,,,
O=S(=O)(O)c1ccc(O)cc1,inactive,inactive,inactive,inactive,inactive,inactive,inactive,inactive,inactive,inactive,inactive,inactive,inactive,inactive,inactive,inactive,,,,
CC(C)Oc1ccc2c(=O)c(-c3ccccc3)coc2c1,inactive,inactive,inactive,inactive,inactive,inactive,inactive,inactive,inactive,,inactive,6.68 µM (active),4.22 µM (active),9.44 µM (active),inactive,inactive,,,,
Oc1ccc(O)cc1,inactive,inactive,inactive,inactive,inactive,inactive,inactive,inactive,inactive,,,23.7 µM (active) and 9.63 µM (active) and 61.1 µM (active),18.8 µM (active) and 24.2 µM (active) and 48.6 µM (active),26.6 µM (active) and 13.6 µM (active) and 54.5 µM (active),inactive,inactive,,,,
O=C(OCc1ccccc1)c1ccccc1O,inactive,inactive,inactive,inactive,inactive,inactive,inactive,inactive,inactive,inactive,inactive,,,,inactive,inactive,,,,
CC(C)OC(=O)C(C)(C)Oc1ccc(C(=O)c2ccc(Cl)cc2)cc1,inactive,inactive,inactive,inactive,inactive,inactive,,inactive,inactive,inactive,inactive,29.8 µM (active) and 12.2 µM (active),24.3 µM (active),15.4 µM (active),inactive and 43.6 µM (active),,inactive,inactive,inactive,inactive and 48.6 µM (active)
CN(C)CCC=C1c2ccccc2CCc2ccccc21,inactive,inactive,inactive,inactive,inactive,inactive,inactive,inactive,inactive,,inactive,9.44 µM (active) and 54.5 µM (active),13.3 µM (active) and 30.6 µM (active),13.3 µM (active) and 54.5 µM (active),inactive,,,,,
COc1cccc2c1C(=O)c1c(O)c3c(c(O)c1C2=O)C[C@@](O)(C(=O)CO)C[C@@H]3O[C@H]1C[C@H](N)[C@H](O)[C@H](C)O1,inactive,inactive,inactive,inactive,inactive,inactive,inactive,inactive,535 nM [inconclusive] (active) and 174 nM (active),inactive,,inactive and 66.8 nM (active) and 24.3 nM (active),inactive and 84.1 nM (active) and 9.7 nM (active),inactive and 10.6 nM (active) and 3.1 nM (active),inactive,inactive,,,,
OCCO,inactive,inactive,inactive,inactive,inactive,inactive,inactive,inactive,,,inactive,inactive,inactive,inactive,inactive,inactive,inactive,inactive,inactive,inactive
C=C(C)C1CC=C(C)CC1 (centres undefined),inactive,inactive,inactive,inactive,inactive,inactive,inactive,inactive,,,inactive,inactive,inactive,inactive,inactive,inactive,,,,
Cc1ccc(C(=O)c2cc(O)c(O)c([N+](=O)[O-])c2)cc1,inactive,inactive,inactive,inactive,inactive,inactive,inactive,inactive,inactive,34.7 µM (active),,,inactive and 68.6 µM (active),48.6 µM (active),inactive,inactive,,,,
COc1ccccc1/C=C/C=O,inactive,inactive,inactive,inactive,inactive,inactive,inactive,inactive,inactive,inactive,inactive,,62.8 µM (active),31.4 µM (active) and 54.5 µM (active),inactive,inactive,,,,
NC=O,inactive,inactive,inactive,inactive,inactive,inactive,inactive,inactive,,,inactive,inactive,inactive,inactive,inactive,inactive,,,,
CC(C(=O)O)c1cccc(C(=O)c2ccccc2)c1 (centres undefined),inactive,inactive,inactive,inactive,inactive,inactive,inactive,inactive,,,inactive,inactive,inactive,inactive,inactive,inactive,,,,
C[C@]12CC[C@H]3[C@@H](CCC4=CC(=O)CC[C@@]43C)[C@@H]1CC[C@@H]2C(=O)CO,inactive,inactive,inactive,inactive,inactive,inactive,inactive,inactive,inactive,811 nM (active) and 977 nM (active),,6.86 µM (active),9.69 µM (active),8.63 µM (active),inactive,inactive,,,,
O=C(Nc1ccc([N+](=O)[O-])cc1Cl)c1cc(Cl)ccc1O,inactive,inactive,inactive,inactive,inactive,inactive,inactive,inactive,inactive,,0.275 µM (active),422 nM (active) and 770 nM (active),473 nM (active) and 686 nM (active),473 nM (active) and 611 nM (active),1.51 µM (active) and 436 nM (active),,,,,
COC(=O)c1ccccc1,inactive,inactive,inactive,inactive,inactive,inactive,inactive,inactive,,,inactive,inactive,inactive,inactive,inactive,inactive,,,,
COC(C)COC(C)COC(C)CO (centres undefined),inactive,inactive,inactive,inactive,inactive,inactive,inactive,inactive,,,inactive,inactive,inactive,inactive,inactive,inactive,inactive,inactive,inactive,inactive
